Assay results: publication PMC13494018; call rule not given here

B1: design_605_6ebdab39-eaab-4492-afcb-164e20c3b25e_128_dldesign_0_cycle1_af2pred (protein)
chain: MEEKKAEEKKLKEKKEEAKEYLRRAKRAMGRAMVKGDEEAFELAEEAVYLAHLAIKDPKYIEEAKKKTEEAEKRVEA
B2: design_604_3e0b3014-b333-46f1-8adc-d7f0bf8048fa_2314_dldesign_0_cycle1_af2pred (protein)
chain: EKEKRKEAIEKAEKVSTRIAKDIDTPEAKKIEELTKEAAEKALENVDNPEEVVKIMKEAAEEAAKDPEMEAVALVWKNAADFIK
B3: design_604_3e0b3014-b333-46f1-8adc-d7f0bf8048fa_2138_dldesign_0_cycle1_af2pred (protein)
chain: GEELIKRAEEVIERAEKVRKEDPSLAKEANEAISTAEQAKQAAENAVKAAADPEKAKEFKEAAEKYLEKAEKRVEELEKKVKE
B4: design_604_3e0b3014-b333-46f1-8adc-d7f0bf8048fa_1248_dldesign_0_cycle1_af2pred (protein)
chain: NAYEEAKKAVDEMEKAMKALAKADPSLADEMKDKIATARKRLEAAKTDEEYKKVAEEAKKAKAAAQSILDALKKN
B5: design_604_3e0b3014-b333-46f1-8adc-d7f0bf8048fa_1604_dldesign_0_cycle1_af2pred (protein)
chain: MKDAEKLDEINKLSAEAGKLLKEAAKKDPSRKAELEAAAKEAAKKFDEAYDLFEKDPDAGLALAKEAYKEVKKLVEA
B6: design_604_3e0b3014-b333-46f1-8adc-d7f0bf8048fa_1498_dldesign_0_cycle1_af2pred (protein)
chain: SEKEKEEEERKKLAEEERAAAKAALAAAKAAAQKGDVAAAIAAAQEARIHASAYAQYLKTEEAKKERDAIVAAAKAAVAAAKAA
B7: design_604_3e0b3014-b333-46f1-8adc-d7f0bf8048fa_1221_dldesign_0_cycle1_af2pred (protein)
chain: AEMEERKAKGLEQAERLAERAKEAGKLNPEKAAELLGKAEAMLAKVRAMDNEAQWAEAAKEAAKLRELIAEAETEARRKKEEE
B8: design_604_3e0b3014-b333-46f1-8adc-d7f0bf8048fa_1332_dldesign_0_cycle1_af2pred (protein)
chain: EEVKEYLAKLSAEAYELLAEAEVLYKKTGSEKAKEAKELAKEALKELKEAGKLLEEDPEKAKEKAKIGEEKLKKAKEILEEIYKE
B9: design_604_3e0b3014-b333-46f1-8adc-d7f0bf8048fa_1994_dldesign_0_cycle1_af2pred (protein)
chain: DNKKTVEALSKVNRLGKEAGEAPKEETMKLVEEGVKYAKEEAKKLKDPDYKKYLIDRGKELEENAKKYLA
B10: design_604_3e0b3014-b333-46f1-8adc-d7f0bf8048fa_1621_dldesign_0_cycle1_af2pred (protein)
chain: MEAEKRNEEYAKEVEELYKKVLDGDIEEDKEALKKAEKLLEEAEADPEMKEEVLKGLRAAVRMAKASIEAEEKR
B11: design_605_6ebdab39-eaab-4492-afcb-164e20c3b25e_2_dldesign_0_cycle1_af2pred (protein)
chain: SAVKEEAKKIIDEALDAGFEDPEKGRALAEEAYKLLASVPELAALGEEALKKVNAIIDRFEEATKKAEESRK
B12: design_604_3e0b3014-b333-46f1-8adc-d7f0bf8048fa_1534_dldesign_0_cycle1_af2pred (protein)
chain: KTEAIQKFADTLSEIIKLAAEAGKKSGKTAEYQALIEGALSGDFETAVKNAKEAAKLAKKDDPELGKKIEEAAKKLAEYAKKVLES
B13: design_604_3e0b3014-b333-46f1-8adc-d7f0bf8048fa_2086_dldesign_0_cycle1_af2pred (protein)
chain: SAAAEKNVALASGTFKRLLEFPEEEQVATIADSIRANPAAADYFAAAAKADKENGPKLKKVLDIAAAKVAAA
B14: design_604_3e0b3014-b333-46f1-8adc-d7f0bf8048fa_2309_dldesign_0_cycle1_af2pred (protein)
chain: SHELLQQAIEELTAAEAEARRAAKIAEKKDKELAKKAKELAKKARELRKELIEKAKAGEATDEYIEEVLKKAKELEKEAKKILKEL
B15: design_604_3e0b3014-b333-46f1-8adc-d7f0bf8048fa_1397_dldesign_0_cycle1_af2pred (protein)
chain: SENELTEEAVSLAARVSKRANELGKKTGSEELLKLSEEAKELRDKIVDDPSTAEEALKKVKELEKRIEELTAA
B16: design_604_3e0b3014-b333-46f1-8adc-d7f0bf8048fa_2312_dldesign_0_cycle1_af2pred (protein)
chain: MEEVEKLKKEAEKAAKEAEKAVERIKDPKTAKEALKEASKELAKLYELAAELEHLPEGKEAGKEVREKAKKLREEAKKAWAAQLAA
B17: design_604_3e0b3014-b333-46f1-8adc-d7f0bf8048fa_1973_dldesign_0_cycle1_af2pred (protein)
chain: MAEKEAKAKKLMAEGYSKVYEAAALARVDPEEGKKEWEEVVEKYTKELEKLDPEKGKELKEKAEKLLEKAL
B18: design_604_3e0b3014-b333-46f1-8adc-d7f0bf8048fa_1344_dldesign_0_cycle1_af2pred (protein)
chain: KEKQKELLLESAVEEAEKAAKLLKDPELGKRLLTAVKAAKEDVSKAPEAAAVAREVGAKEPEASLEASAAAASLLSAYRIAKS
B19: design_604_3e0b3014-b333-46f1-8adc-d7f0bf8048fa_1387_dldesign_0_cycle1_af2pred (protein)
chain: ELDALVRAAIGEAVVFVLGPAAAPAAERIAAATPEEAKALLEEIAATQTPYQAAELLHTARAFAAYAETKYS
B20: design_604_3e0b3014-b333-46f1-8adc-d7f0bf8048fa_1712_dldesign_0_cycle1_af2pred (protein)
chain: SEEGQKVLEKIEELRKEAEKFAKENKENGPKFARELAKKMRELAEKAKKEYGWNQEILNKASKVVHEARQLANEAEVEAKK
B21: design_604_3e0b3014-b333-46f1-8adc-d7f0bf8048fa_2199_dldesign_0_cycle1_af2pred (protein)
chain: DAAVKAEASKVAAEAYEVIAEIEKLDPEKGKELRKKLKEARKKAKEDPKAGLAALKEVLEESKKELEKLKKEEKEKE
B22: design_604_3e0b3014-b333-46f1-8adc-d7f0bf8048fa_1479_dldesign_0_cycle1_af2pred (protein)
chain: MEEEVKKAKEKIEKLEKAALKTIDILEESAKLGDDISGIKTAAKAAEKEFGKLAKEYPGAAAYAKEAEKKVVDYANKAIKAAKAAK
B23: design_604_3e0b3014-b333-46f1-8adc-d7f0bf8048fa_1627_dldesign_0_cycle1_af2pred (protein)
chain: ENLEKAKAADEKAKKFEDKAKEYEAKGKAEGKKYLYKAAAYYYAAAHAYNVAAKYYEKEGKAEEAAAAKAKAKEAEAKGNELAAK
B24: design_604_3e0b3014-b333-46f1-8adc-d7f0bf8048fa_2206_dldesign_0_cycle1_af2pred (protein)
chain: NELEKLKEEIKKEGEKKLKEVEEKYKEAKKLLKEDKEKGLKLLAETAGKAYEYAAEFEVLSKKVPEAAEYAKKLRAKAKEIRKLAEEA
B25: design_605_6ebdab39-eaab-4492-afcb-164e20c3b25e_16_dldesign_0_cycle1_af2pred (protein)
chain: AAAAHAKAVAEAKEEMKETIKEEAKKAKEKNEEAGKESLEFGKELLEFFEKSMEKVKDPKEAKKGGERGKKIIKKNAEAITKAIT
B26: design_604_3e0b3014-b333-46f1-8adc-d7f0bf8048fa_2376_dldesign_0_cycle1_af2pred (protein)
chain: EEFEKAKKELKEAAEEAKKIDPEVGKEAKKIAEKATKVADSIIEKVGERAKPIATDILKNAKEKIKKLTEKRKKEKEA
B27: design_605_6ebdab39-eaab-4492-afcb-164e20c3b25e_50_dldesign_0_cycle1_af2pred (protein)
chain: DEKIEELREAILESAKSGGETVEEVAKLAKELGLTSAEVMLAALEAAEELPEKRELAREIGRRIAAAVLA
B28: design_604_3e0b3014-b333-46f1-8adc-d7f0bf8048fa_1927_dldesign_0_cycle1_af2pred (protein)
chain: LVEEAKKIAEEKAEEMKKAMEKAEKEGKEAMKKAKEKFKKLRAELKKLYEEYKKKDPEAAKKLAEGAHKMYEYMNEAEHKL
B29: design_604_3e0b3014-b333-46f1-8adc-d7f0bf8048fa_1949_dldesign_0_cycle1_af2pred (protein)
chain: AEKYKKKMAEAAHLYADLAMEGKPEEGEKEADAIIEKALKEGKAAGDGEAAEAAAKEARATMEYLKKTMEEADKRNK
B30: design_604_3e0b3014-b333-46f1-8adc-d7f0bf8048fa_1827_dldesign_0_cycle1_af2pred (protein)
chain: MTHEEINAASYALRALTRAARDVPEAAAEFEAQIDFLMSGSIEEGVEKVIALAEKYRDRLSPEALALFEKAKEYLEKAK
B31: design_604_3e0b3014-b333-46f1-8adc-d7f0bf8048fa_1261_dldesign_0_cycle1_af2pred (protein)
chain: EAEKAAKKAEEVGKKAVKEVKKAVEEGLPKEELSKVVHEEIQKITEASTEAARIAEEKAGKEAGEKVLKAGEEARKKLIAIAKE
B32: design_604_3e0b3014-b333-46f1-8adc-d7f0bf8048fa_2472_dldesign_0_cycle1_af2pred (protein)
chain: EEEKKLTDEAIKEAKKLFAKAGAEEDAKEVAEKARKEGVSAGLSKALSLAEYYKAEGNEKKAEAAEKAAEALADALIKIRKAKRE
B33: design_604_3e0b3014-b333-46f1-8adc-d7f0bf8048fa_1429_dldesign_0_cycle1_af2pred (protein)
chain: DKQVISNKAKAQAERAKQAAKNILKTGDASLAPKVKEIAKKAEKAAKEAEKAGDKESAKEAKKAAKEAKKAAKKVEE
B34: design_604_3e0b3014-b333-46f1-8adc-d7f0bf8048fa_1571_dldesign_0_cycle1_af2pred (protein)
chain: DPKQLLSDARDQITELFFEAGKEAVPYNRKVVAALKAGDLDAALAAVEEFQKEYPEVGAKAKAVMDKAIAAAKAA
B35: design_604_3e0b3014-b333-46f1-8adc-d7f0bf8048fa_1413_dldesign_0_cycle1_af2pred (protein)
chain: EEEKEKRAEEKRKEIEELAKLAAENKEKGEKAVEKAKELVEKADEEEAPALAKALSRLVAAAYAVDEEVADKAFEAYALAWKKAQ
B36: design_604_3e0b3014-b333-46f1-8adc-d7f0bf8048fa_2182_dldesign_0_cycle1_af2pred (protein)
chain: EEEEKKQKAVEKAKEAAKRLKEVYEKAPEELKPIVKDALDKVEAYAELAELNDAEIAEKAAKRAEKIAEEAIKKVE
B37: design_604_3e0b3014-b333-46f1-8adc-d7f0bf8048fa_1395_dldesign_0_cycle1_af2pred (protein)
chain: AEKEELIAKAKEIAAKSAEVAKEAKKLGKDAAEAETTAKEAQKTAEEAIKKAEAGEIDVETLKKLVSKAAGLYYEAKSYLEVVKKKKE
B38: design_604_3e0b3014-b333-46f1-8adc-d7f0bf8048fa_2008_dldesign_0_cycle1_af2pred (protein)
chain: SSLEEAKKAKELAEELKKKVKELAKEAKADPSKAAEAAKVAKAIGEEAKELGKKYPEAAKYADAVAEYALHAAEQLEKLA

Each binder was assayed against VTCN1, Q7Z7D3.
Chain of VTCN1, Q7Z7D3 (Q7Z7D3 whole entry): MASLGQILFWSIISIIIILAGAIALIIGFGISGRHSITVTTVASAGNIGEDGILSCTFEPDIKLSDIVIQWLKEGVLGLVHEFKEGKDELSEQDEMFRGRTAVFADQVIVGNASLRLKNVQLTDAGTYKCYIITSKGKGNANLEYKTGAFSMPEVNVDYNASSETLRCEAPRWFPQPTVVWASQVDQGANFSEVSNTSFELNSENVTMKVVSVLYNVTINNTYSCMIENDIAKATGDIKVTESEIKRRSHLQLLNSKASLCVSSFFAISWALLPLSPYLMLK

Binding in a display sort, inactive:
B1 not found
B2 not found
B3 not found
B4 not found
B5 not found
B6 not found
B7 not found
B8 not found
B9 not found
B10 not found
B11 not found
B12 not found
B13 not found
B14 not found
B15 not found
B16 not found
B17 not found
B18 not found
B19 not found
B20 not found
B21 not found
B22 not found
B23 not found
B24 not found
B25 not found
B26 not found
B27 not found
B28 not found
B29 not found
B30 not found
B31 not found
B32 not found
B33 not found
B34 not found
B35 not found
B36 not found
B37 not found
B38 not found
